Hits are enriched below; roughly 19% of the tested compounds scored in any of these assays.
TDP1 cell CPT = qHTS for Inhibitors of human tyrosyl-DNA phosphodiesterase 1 (TDP1): qHTS in cells in presence of CPT | chicken DT40 Tdp1-/-;hTDP1 cells + 20 nM CPT, ATP luminescence, 48 h | Potency, µM (doses to about 46.2 µM), inactives show at the highest dose activity change, negative = growth inhibition, hits mostly inhibitors | hit rate 12% among 420,000; note: potency is the fitted concentration of half-maximal effect; nearly all actives have a fitted effect of over 55% in size
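Cell growth measured by CellTiter-Glo luminescence after a minimum 48 h, 37 C compound exposure with 20 nM CPT in Tdp1-knockout DT40 cells stably expressing hTDP1, seeded 400/well; qHTS titration format.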
HT1080NT lethal = qHTS for induction of synthetic lethality in tumor cells producing 2HG: qHTS for the HT-1080-NT fibrosarcoma cell line; hit rate 1.6% among 360,000; AID 686970, 2013; Potency, µM (highest dose often 46.1 µM), for the others: at the highest dose activity, negative = less viability, usual class: cytotoxic; HT-1080-NT fibrosarcoma viability, CellTiter-Glo ATP luminescence, 48 h;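 note: NT is the 2HG producing partner of a matched IDH1 knockdown line; potency is the fitted concentration of half-maximal effect; 0% = DMSO-treated cells and -100% = media-only wells without cells; nearly all actives have a fitted effect of over 55% in size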
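Compounds were tested in concentration-response format on HT-1080-NT cells for 48 hours at 37 degrees C. Cell viability came from CellTiter-Glo luminescence; curves were classified by r2, response magnitude and activity.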
DT40 TDP1 no CPT = qHTS for Inhibitors of human tyrosyl-DNA phosphodiesterase 1 (TDP1): qHTS in cells in absence of CPT | DT40 Tdp1-/- hTDP1 cells, no CPT, ATP luminescence, 48 h | Potency, µM (series often up to 46.2 µM), without a hit: at the top dose activity change, negative = growth inhibition, actives largely listed as inhibitors | hit rate 15% among 420,000 | AID 686978, 2013; note: potency is the fitted concentration of half-maximal effect; nearly all actives have a fitted effect of over 55% in size
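DT40 Tdp1-/-;hTDP1 cells, no CPT (DMSO vehicle only), 400 cells/well; compounds pin-transferred; ≥48 hr, 37 °C; CellTiter-Glo 30 min RT dark, luminescence read.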
IL1B secr inh = qHTS for Inhibitors of Inflammasome Signaling: IL-1-beta AlphaLISA Primary Screen | THP-1 LPS/ATP IL-1B secretion, AlphaLISA, 16 h; hits give low values | hit rate 4.7% among 360,000 | activity change, % at 57.5 µM | AID 743279, 2014; in the data active = activity change below about -50%; inconclusive = mostly about -30% to -49%
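THP-1 cells pretreated 1 hr with compounds (up to 57.5 uM final), then stimulated with LPS (250 ng/mL final) plus ATP (1.25 mM final); secreted IL-1B measured by AlphaLISA after 16 hr, decreased signal indicating inhibition.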
HT1080 IDH1KD tx = qHTS for induction of synthetic lethality in tumor cells producing 2HG: qHTS for the HT-1080-IDH1KD cell line. HT-1080 IDH1 knockdown viability, ATP luminescence, 48 h. Potency, µM (titrated, usually from 46.1 µM), inactives show top-dose activity, negative = toxicity, most hits filed as cytotoxic. hit rate 2% among 360,000. AID 686971, 2013;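 note: potency is the fitted concentration of half-maximal effect; 0% = DMSO wells and -100% = cell-free medium wells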
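CellTiter-Glo luminescence after 48 h compound exposure at 37 degrees C of IDH1-knockdown HT-1080 cells in 5% FBS RPMI. %Activity scaled between DMSO wells and cell-free media wells, with curves fitted and assigned curve classes.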
* hit, by the source's call; ? = inconclusive; · = no result given; [ ] = another dose, or the depositor's remark. Unless noted, calls come from the whole dose curve; as a rule, active = well fitted curve in the direction sought with a large enough effect; inconclusive = small, poorly fitted or top-dose-only effect, or another doubt; inactive = no such curve, though single readings can be large; an effect the other way counts as inactive or inconclusive. Unless noted, % is set by controls: 0 for no effect and ±100 for the full control effect.

SMILES	TDP1 cell CPT	HT1080NT lethal	DT40 TDP1 no CPT	IL1B secr inh	HT1080 IDH1KD tx
COCCn1c(C)cc(C(=O)COC(=O)Cc2n[nH]c(=O)c3ccccc23)c1C	?	1%	21µM*	-11	-5%
Cc1ccccc1Cn1c(Cc2ccccc2)nc2ccccc21	?	0%	18µM*	-20	1%
OB(O)c1cc2ccccc2s1	-22%	·	?	·	·
C/C=C/c1ccc(OCC(=O)Nc2ccc(OC)c(OC)c2)c(OC)c1	16µM*	-25%	23µM*	-25	-17%
CCN1CCN(Cc2ccc(NC(=O)c3cc(NC(=O)c4ccno4)cc(OC)c3)cc2C(F)(F)F)CC1	?	-23%	23µM*	?	-21%
Cc1cc(C)c(NC(=O)CCCN2C(=O)COc3ccc(C)cc32)c(C)c1	?	·	16µM*	·	·
CCc1cccc(CC)c1NC(=O)COC(=O)CC1c2ccccc2CCN1S(=O)(=O)c1ccccc1 (stereo unspecified)	?	0%	?	-2	0%
Clc1ccc(-c2nnc3sc(-c4ccc(Br)o4)nn23)c(Cl)c1	-24%	-5%	?	5	-3%
COc1ccc([C@@H]2Sc3cc(OC)ccc3N(CCN(C(C)C)C(C)C)C(=O)[C@H]2OC(C)=O)cc1	21µM*	-14%	?	-6	-25%
N#Cc1c(N)nc(SC2CCCCC2=O)c(C#N)c1-c1ccco1 (stereo unspecified)	-25%	-10%	?	-14	-13%
CCOC(=O)c1nc(Nc2ccccc2)c2ccccc2n1	?	-3%	?	-21	11%
Cc1sc2ncnc(SCC(=O)N3CCN(C(=O)c4ccco4)CC3)c2c1C	·	·	·	-54*	5%[9.24 µM]
CCCC1=NN(C(=O)Cc2ccc(OC)cc2)C(O)(C(F)(F)F)C1 (stereo unspecified)	?	-19%	?	22	3%
CCOC(=O)Cc1csc(NC(=O)CSc2nc(=O)[nH]c3c2CCC3)n1	0%	2%	-28%	-90*	5%
C[C@@H]1CC=C[C@H]2[C@H]1C(=O)N(Cc1ccccc1)[C@H]2c1ccc(-c2ccc(F)cc2)cc1F	16µM*	-29%	13µM*	57	-22%
COc1ccc2c(C)cc(SCC(=O)Nc3nsc(-c4ccccc4C)n3)nc2c1	?	·	15µM*	·	·
Cc1ncccc1C(=O)N1CCCC(C(=O)c2ccc3c4c(cccc24)CC3)C1 (stereo unspecified)	?	-22%	?	-6	-4%
CC(C)C(NC(=O)c1ccc(F)cc1)C(=O)N1CCC1 (stereo unspecified)	-7%	-2%	1%	32	-10%
CCN(CC(=O)Nc1ccc2c(c1)OCCO2)C(=O)CCc1ccccc1Cl	-25%	-4%	?	-2	-1%
Cc1ccc(C)c(N2CCN(C(=O)CN3C(=O)CSc4c3c(C)nn4-c3ccccc3)CC2)c1	18µM*	·	26µM*	·	·
C(=N\Nc1nc2ccccc2[nH]1)/c1cccc2cccnc12	2.6µM*	?	2.9µM*	217	?
Cc1cc(C)c(C(=O)CN2C(=O)C(=O)N(C3CCCC3)C2=O)cc1C	1%	15%	5%	-5	26%
C=CCc1cccc(CNn2cnnc2)c1O	0%	13%	23%	-8	10%
Cc1nc(NC(=O)COC(=O)CCS(=O)(=O)c2ccccc2Cl)c(Cl)cc1Cl	2%	9%	-12%	15	-3%
CC(=O)C1=C(O)C=C2Oc3c(C(C)=O)c(O)c(C)c(O)c3C2(C)C1=O (stereo unspecified)	-5%[9.04 µM]	·	10%[9.04 µM]	·	·
